About 83,000 compounds went through this panel and 20% of them were active in at least one assay; those are over-represented in the sample as a whole.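 Treatment: one concentration, 48 hours, 96-well format. Scoring: percent growth, with anything below 10 considered active.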 Unmarked numbers belong to inactive results. The source made the active and inactive calls.

Among the data in PubChem BioAssay (NCI) are growth values, retold here.

For the assay, the system named is CAKI-1 renal. Briefly: NCI-60 one-dose screen, 48 h (100 = growth as untreated, 0 = no growth, -100 = all killed). Conditions: 10 µM. Here is the method: Growth inhibition of the CAKI-1 human tumor cell line is measured as a screen for anti-cancer activity. Cells are grown in 96 well plates and exposed to the test compound for 48 hours. Compounds are tested at a single concentration, which is 10^-5 M for most compounds. The reported endpoint is percent growth (GI% or GIPRCNT), where numbers from 0 - 100% represent growth inhibition, and numbers from -100% - 0 represent cell death. For example, a value of 40 represents 60% growth inhibition. A value of 0 means no net growth occurred over the course of the experiment. A value of -40 indicates 40% of cells at the beginning of the experiment died by the end of the experiment. A value of -100 means all cells are dead at the end of the experiment.
NCI-60 Human Tumor Cell Lines Screen was performed using the standard one-dose NCI protocol, which is described in more detail at https://dtp.cancer.gov/discovery_development/nci-60/default.htm.
Compounds with GIPRCNT values below 10 were considered active. Activity score was based on GIPRCNT using the following formula: […]
Score is 0 for GIPRCNT values of 100 or above, 50 for GIPRCNT values of 0, and 100 for GIPRCNT values of -100.
For the molecule `Cc1ccc2c(c1)C(=O)/C(=C/c1c[nH]c3ccccc13)S2`, the growth is 37.1%.
The result for `COc1cc2oc(-c3cccc(C(=O)Nc4ccc(Cl)cc4)c3)cc(=O)c2c(OCCN)c1OC` reads -85% (active); that for `O=C(Nc1ccc(OCc2ccc(Cl)cc2)cc1)Nc1ccc(Cl)c(C(F)(F)F)c1`, 1.19% (active); that for `COc1cc(C2CC(c3ccc(Oc4ccc(Cl)cc4)cc3)=NN2c2nc(-c3ccc(Cl)cc3)c(C#N)c(N3CCOCC3)n2)cc(OC)c1OC` (stereo not given), 79%.
The result for `Fc1ccc(-c2csc(Nc3cccc(Nc4nc(-c5ccc(F)cc5)cs4)c3)n2)cc1` reads 46.4%; that for `COc1ccc(C2OC[C@@]3(C)C4CC[C@]5(C)C(CC=C6C7CC(C)(C)CC[C@]7(C(=O)O)CC[C@]65C)[C@@]4(C)C[C@@H](O)[C@@H]3O2)cc1` (stereo not given in full), 73.5%.
The result for `Cc1cc(N=C2NC(=O)S/C2=C\c2ccc(F)cc2)n[nH]1` reads 21.2%; that for `CCOC(=O)C1=C(N)N(c2ccc(C)cc2)C2=C(C(=O)CC(C)(C)C2)C1c1ccccc1Br` (stereo not given), 69.8%.
As to `O=C1NC2C=CC=CC2/C1=C1/SC(=S)N(C2CC(=O)N(c3ccc(Br)cc3)C2=O)C1=O` (stereo not given), the growth is 77.1%.
The result for `Nc1nnc(-c2c[nH]c3ncc(Br)cc23)c(-c2c[nH]c3ccc(Br)cc23)n1` reads 28.1%; that for `COc1ccc(C2c3sc4ccc(C)cc4c3Oc3nc[nH]c(=O)c32)cc1` (stereo not given), 60%.
As to `C#C[C@]1(O)CC[C@H]2[C@@H]3CC=C4c5sc(Nc6cc(C)cc(C)n6)nc5CC[C@]4(C)[C@H]3CC[C@@]21C`, the growth is -27.6% (active).
For the molecule `Fc1ccc(/C=C/c2nc3ccccc3n3c(-c4ccc(Cl)cc4)nnc23)cc1`, the growth was 62.3%.
For `C#CCOc1cc(N(CC)CC)ccc1C(C(=O)NC(C)(C)C)N(C(=O)C1CCc2cc(F)ccc2O1)c1ccc(F)cc1F` (stereo not given) the value was 29.8%; for `C#C[C@]1(O)CC[C@H]2[C@@H]3CC=C4c5sc(Nc6ccc(C(F)(F)F)cn6)nc5CC[C@]4(C)[C@H]3CC[C@@]21C`, 0.3% (active).
For `CC1[C@H]2[C@H](C[C@H]3[C@@H]4CC=C5c6sc(Nc7cccc(Cl)n7)nc6CC[C@]5(C)[C@H]4CC[C@@]32C)O[C@]12CC[C@@H](C)CO2` (stereo not given in full) the value was 84.8%; for `O=[N+]([O-])c1cccc(-c2nnc3c(/C=C/c4ccccc4O)nc4ccccc4n23)c1`, 40.6%.
On to `COc1ccc2[nH]cc(-c3nc(N)nnc3-c3cn(C)c4ncc(Br)cc34)c2c1`, for which the growth was -0.341% (active).
For `Cn1cc(-c2nnc(N)nc2-c2c[nH]c3ccccc23)c2cc(Br)cnc21` the value was 24.3%; for `COc1ccc(OC)c(-n2cc(C#N)c(N)c2C(=O)c2ccc(Cl)cc2Cl)c1`, 36.9%; for `O=C(Nc1ccc(OCc2ccc(F)cc2)cc1)Nc1ccc(Cl)c(C(F)(F)F)c1`, 2.77% (active).
The result for `COc1ccc(Cn2cc(C#N)c(N)c2C(C)=O)c(OC)c1` reads 102%; that for `Cc1ccc(COc2ccc(NC(=O)Nc3ccc(Cl)c(C(F)(F)F)c3)cc2)cc1`, 61.7%; that for `COc1ccc(-n2c(SCC(=O)NNS(=O)(=O)c3ccccc3)nc3ccc(Cl)cc3c2=O)cc1`, 80.4%.
For `Cn1cc(-c2nnc(N)nc2-c2c[nH]c3ccc(F)cc23)c2cc(Br)cnc21`, the growth was 37.4%.
The result for `COc1ccc(Cc2nn(CC(=O)N/N=C/c3ccc(Br)cc3)c(=O)c3c(C)noc23)cc1` reads 21.4%; that for `O=C(c1ccc(Cl)cc1)C(c1c[nH]c2ccccc12)c1c[nH]c2ccccc12`, -90.3% (active); that for `O=C(CN1CCN(c2ncnc3c2cnn3-c2ccccc2)CC1)Nc1ccc(Cl)cc1`, -39.7% (active).
For the molecule `Cc1ccc2c(c1)C(=O)/C(=C/c1ccc([N+](=O)[O-])cc1)S2`, the growth is 61.9%.
In the case of `Cc1cc(N=C2NC(=O)/C(=C/c3cc(C(C)(C)C)c(O)c(C(C)(C)C)c3)S2)n[nH]1`, the growth is 12.4%.
Turning to `Cn1cc(-c2nc(N)nnc2-c2c[nH]c3ccccc23)c2cc(Br)cnc21`, the growth is 11.9%.
The result for `COc1ccc(NCc2cn(-c3ccc(C(=O)O)cc3)nc2-c2ccc(F)cc2)cc1C(F)(F)F` reads 65.2%; that for `CCOC(=O)c1ccc(NC(=O)CSC(CC(=O)c2sc(Nc3ccccn3)nc2C)c2ccccc2F)cc1` (stereo not given), 2.96% (active); that for `O=C(c1ccc(F)cc1)C(c1c[nH]c2ccccc12)c1c[nH]c2ccccc12`, 31.5%.
Regarding `O=C(Nc1ccc(Oc2ncnc3scc(Nc4n[nH]c(=S)s4)c23)cc1)C1(C(=O)Nc2cccc(C(F)(F)F)c2)CC1`, the growth is 81.6%.
For `CC1(C)CC[C@]2(C(=O)O)CC[C@]3(C)C(=CCC4[C@@]5(C)C[C@@H](O)[C@@H]6OC(c7cccc(F)c7)OC[C@@]6(C)C5CC[C@]43C)C2C1` (stereo not given in full) the value was 49%.
Take `O=C1S/C(=C\c2ccc([N+](=O)[O-])cc2)C(=O)N1CCN1CCCCC1`: the growth was 102%.
For `Cn1cc(/C=C(/SS/C(=C/c2cn(C)c3cccc(C(=O)O)c23)C(=O)O)C(=O)O)c2c(C(=O)O)cccc21` the value was 87.9%.
For `CC(C)(C)c1cc(/C=C2\S/C(=N/c3ncn[nH]3)NC2=O)cc(C(C)(C)C)c1O` the value was 19.6%; for `COc1ccccc1-n1cc(C#N)c(N)c1C(=O)c1ccc(Cl)cc1Cl`, 33.8%.
